Data reported in PubChem BioAssay AID1159580 (chemical genetic matrix, 2015).
Out of some 5,500 compounds screened, about 2,000 (36%) were called active. Roughly 18% stayed inconclusive and do not appear here. This is one part of the list. A number with no mark means an inactive call. No stated cut-off is given here; in the data, active means normalized growth mostly below about 0.91 (no sharp cut-off); inconclusive means no clear call, values can overlap the other calls; inactive means mostly above about 0.92.

Experiment: chemical genetic growth profiling, strain panel (AID 1159580);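 further: tested at 20 µM; growth read once vehicle control cultures reached saturation at 30 °C; 1 = growth at the plate median or of vehicle wells; lower values mean less growth of the strain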
Conditions: growth OD

## CC(=O)O[C@@H]1C=C[C@@]2(C)C(C[C@@H](OC(C)=O)[C@@]3(C)C4=CC(=O)O[C@@H](c5ccoc5)[C@]4(C)CCC23)C1(C)C (some centres not stated)
S. cerevisiae deletion strains, locus YJR066W, strain TOR1, active compounds read low
  normalized growth: 0.928
S. cerevisiae deletion strains, locus YJR075W, strain HOC1, active compounds read low
  normalized growth: 1.03
S. cerevisiae deletion strains, locus YKL009W, strain mrt4, active compounds read low
  normalized growth: 0.364 (active)
S. cerevisiae deletion strains, locus YKL068W, active compounds read low
  normalized growth: 0.0545 (active)
S. cerevisiae deletion strains, locus YKL085W, strain MDH1 (second series), active compounds read low
  normalized growth: 0.0525 (active)
S. cerevisiae deletion strains, locus YKL085W, strain MDH1, active compounds read low
  normalized growth: 0.0525 (active)
S. cerevisiae deletion strains, locus YKL160W, strain elf1, active compounds read low
  normalized growth: 0.988
S. cerevisiae deletion strains, locus YKL190W, strain CNB1, active compounds read low
  normalized growth: 1.01
S. cerevisiae deletion strains, locus YKR001C, strain vps1, active compounds read low
  normalized growth: 0.0622 (active)
S. cerevisiae deletion strains, locus YKR026C, strain gcn3, active compounds read low
  normalized growth: 1.01
S. cerevisiae deletion strains, locus YKR091W, strain srl3, active compounds read low
  normalized growth: 0.982
S. cerevisiae deletion strains, locus YLL001W, strain dnm1, active compounds read low
  normalized growth: 1.02
S. cerevisiae deletion strains, locus YLL026W, active compounds read low
  normalized growth: 1.01
S. cerevisiae deletion strains, locus YLL041C, strain sdh2, active compounds read low
  normalized growth: 0.999
S. cerevisiae deletion strains, locus YLR027C, strain aat2, active compounds read low
  normalized growth: 1
S. cerevisiae deletion strains, locus YLR039C, strain RIC1, active compounds read low
  normalized growth: 0.982
S. cerevisiae deletion strains, locus YLR058C, strain SHM2, active compounds read low
  normalized growth: 1.01
S. cerevisiae deletion strains, locus YLR102C, strain apc9, active compounds read low
  normalized growth: 0.0602 (active)
S. cerevisiae deletion strains, locus YLR113W, strain HOG1, active compounds read low
  normalized growth: 1.01
S. cerevisiae deletion strains, locus YLR221C, strain rsa3, active compounds read low
  normalized growth: 1.05
S. cerevisiae deletion strains, locus YLR258W, strain gsy2, active compounds read low
  normalized growth: 0.999
S. cerevisiae deletion strains, locus YLR262C, strain YPT6 (second series), active compounds read low
  normalized growth: 0.96
S. cerevisiae deletion strains, locus YLR262C, strain YPT6, active compounds read low
  normalized growth: 0.986
S. cerevisiae deletion strains, locus YLR268W, strain sec22, active compounds read low
  normalized growth: 0.0676 (active)
S. cerevisiae deletion strains, locus YLR320W, strain mms22, active compounds read low
  normalized growth: 1.02
S. cerevisiae deletion strains, locus YLR330W, strain CHS5, active compounds read low
  normalized growth: 1.01
S. cerevisiae deletion strains, locus YLR342W, strain FKS1 (second series), active compounds read low
  normalized growth: 1.03
S. cerevisiae deletion strains, locus YLR342W, strain FKS1, active compounds read low
  normalized growth: 0.994
S. cerevisiae deletion strains, locus YLR357W, strain rsc2, active compounds read low
  normalized growth: 1.03
S. cerevisiae deletion strains, locus YLR370C, strain arc18, active compounds read low
  normalized growth: 0.983
S. cerevisiae deletion strains, locus YLR371W, strain rom2, active compounds read low
  normalized growth: 0.0619 (active)
S. cerevisiae deletion strains, locus YLR384C, strain iki3, active compounds read low
  normalized growth: 0.983
S. cerevisiae deletion strains, locus YLR418C, strain cdc73, active compounds read low
  normalized growth: 0.0929 (active)
S. cerevisiae deletion strains, locus YML016C, strain PPZ1, active compounds read low
  normalized growth: 1.02
S. cerevisiae deletion strains, locus YML032C, strain rad52, active compounds read low
  normalized growth: 0.15 (active)
S. cerevisiae deletion strains, locus YML120C, strain ndi1, active compounds read low
  normalized growth: 0.994
S. cerevisiae deletion strains, locus YML124C, strain tub3, active compounds read low
  normalized growth: 0.0589 (active)
S. cerevisiae deletion strains, locus YMR058W, strain fet3, active compounds read low
  normalized growth: 0.984
S. cerevisiae deletion strains, locus YMR078C, strain ctf18, active compounds read low
  normalized growth: 0.072 (active)
S. cerevisiae deletion strains, locus YMR125W, strain sto1, active compounds read low
  normalized growth: 0.997
S. cerevisiae deletion strains, locus YMR129W, active compounds read low
  normalized growth: 0.999
S. cerevisiae deletion strains, locus YMR205C, strain PFK2, active compounds read low
  normalized growth: 1
S. cerevisiae deletion strains, locus YMR223W, strain ubp8, active compounds read low
  normalized growth: 0.0665 (active)
S. cerevisiae deletion strains, locus YMR231W, strain pep5, active compounds read low
  normalized growth: 0.991
S. cerevisiae deletion strains, locus YMR263W, strain SAP30, active compounds read low
  normalized growth: 1
S. cerevisiae deletion strains, locus YMR307W, strain GAS1, active compounds read low
  normalized growth: 1.06
S. cerevisiae deletion strains, locus YNL067W, strain RPL9B, active compounds read low
  normalized growth: 1
S. cerevisiae deletion strains, locus YNL071W, strain lat1, active compounds read low
  normalized growth: 0.992
S. cerevisiae deletion strains, locus YNL128W, strain TEP1, active compounds read low
  normalized growth: 1
S. cerevisiae deletion strains, locus YNL153C, strain GIM3, active compounds read low
  normalized growth: 0.998
S. cerevisiae deletion strains, locus YNL183C, strain NPR1, active compounds read low
  normalized growth: 0.956
S. cerevisiae deletion strains, locus YNL209W, strain ssb2, active compounds read low
  normalized growth: 0.985
S. cerevisiae deletion strains, locus YNL233W, strain BNI4, active compounds read low
  normalized growth: 1
S. cerevisiae deletion strains, locus YNL248C, strain rpa49, active compounds read low
  normalized growth: 0.961
S. cerevisiae deletion strains, locus YNL250W, strain rad50, active compounds read low
  normalized growth: 0.065 (active)
S. cerevisiae deletion strains, locus YNL271C, strain bni1, active compounds read low
  normalized growth: 0.0603 (active)
S. cerevisiae deletion strains, locus YNL298W, strain CLA4, active compounds read low
  normalized growth: 0.0602 (active)
S. cerevisiae deletion strains, locus YNL307C, strain MCK1, active compounds read low
  normalized growth: 0.069 (active)
S. cerevisiae deletion strains, locus YNL322C, strain KRE1 (second series), active compounds read low
  normalized growth: 0.985
S. cerevisiae deletion strains, locus YNL322C, strain KRE1, active compounds read low
  normalized growth: 1.02
S. cerevisiae deletion strains, locus YNR049C, strain mso1, active compounds read low
  normalized growth: 0.975
S. cerevisiae deletion strains, locus YNR052C, strain pop2, active compounds read low
  normalized growth: 0.112 (active)
S. cerevisiae deletion strains, locus YOL006C, strain TOP1, active compounds read low
  normalized growth: 0.901
S. cerevisiae deletion strains, locus YOL147C, strain pex11, active compounds read low
  normalized growth: 0.0888 (active)
S. cerevisiae deletion strains, locus YOR001W, strain rrp6, active compounds read low
  normalized growth: 1.01
S. cerevisiae deletion strains, locus YOR061W, strain CKA2, active compounds read low
  normalized growth: 1.01
S. cerevisiae deletion strains, locus YOR069W, strain VPS5, active compounds read low
  normalized growth: 1.01
S. cerevisiae deletion strains, locus YOR070C, strain gyp1, active compounds read low
  normalized growth: 0.991
S. cerevisiae deletion strains, locus YOR080W, strain dia2, active compounds read low
  normalized growth: 0.984
S. cerevisiae deletion strains, locus YOR083W, strain WHI5, active compounds read low
  normalized growth: 1
S. cerevisiae deletion strains, locus YOR106W, strain vam3, active compounds read low
  normalized growth: 0.997
S. cerevisiae deletion strains, locus YOR136W, strain idh2, active compounds read low
  normalized growth: 0.0732 (active)
S. cerevisiae deletion strains, locus YOR144C, strain elg1, active compounds read low
  normalized growth: 0.131 (active)
S. cerevisiae deletion strains, locus YOR184W, strain ser1, active compounds read low
  normalized growth: 0.0712 (active)
S. cerevisiae deletion strains, locus YOR231W, strain MKK1, active compounds read low
  normalized growth: 0.985
S. cerevisiae deletion strains, locus YOR265W, strain rbl2, active compounds read low
  normalized growth: 0.985
S. cerevisiae deletion strains, locus YOR270C, strain vph1, active compounds read low
  normalized growth: 0.885
S. cerevisiae deletion strains, locus YOR290C, strain snf2, active compounds read low
  normalized growth: 0.956
S. cerevisiae deletion strains, locus YOR316C, strain cot1, active compounds read low
  normalized growth: 0.0594 (active)
S. cerevisiae deletion strains, locus YPL051W, strain arl3, active compounds read low
  normalized growth: 0.996
S. cerevisiae deletion strains, locus YPL055C, strain LGE1, active compounds read low
  normalized growth: 0.968
S. cerevisiae deletion strains, locus YPL078C, strain atp4, active compounds read low
  normalized growth: 0.982
S. cerevisiae deletion strains, locus YPL106C, strain sse1, active compounds read low
  normalized growth: 0.975
S. cerevisiae deletion strains, locus YPL240C, strain hsp82, active compounds read low
  normalized growth: 0.993
S. cerevisiae deletion strains, locus YPL241C, strain CIN2, active compounds read low
  normalized growth: 1.01
S. cerevisiae deletion strains, locus YPL256C, strain CLN2, active compounds read low
  normalized growth: 0.948
S. cerevisiae deletion strains, locus YPR119W, strain clb2, active compounds read low
  normalized growth: 0.0629 (active)
S. cerevisiae deletion strains, locus YPR141C, strain kar3, active compounds read low
  normalized growth: 0.0773 (active)
S. cerevisiae deletion strains, locus YPR163C, strain tif3, active compounds read low
  normalized growth: 0.0691 (active)
S. cerevisiae deletion strains, locus YPR167C, strain met16, active compounds read low
  normalized growth: 0.0608 (active)
S. cerevisiae deletion strains, strain wtn01, active compounds read low
  normalized growth: 0.0601 (active)
S. cerevisiae strains, strain wild type, active compounds read low
  normalized growth: 1.02
